The values below come from PubChem BioAssay.

The structures appear in SMILES notation. Values joined by “and” are separate entries in the source; they are usually repeats but may differ in a detail not shown here. Identical values can stand only once. Where a structure was tested more than once in an assay, its records may differ in their call. Active and inactive are the calls of the source.

A short description of assay [1]: E. coli DRC41 culture turbidity changes, primary screen, E. coli filamentation inducer project, strain DRC41, OD650, 48 h (AID 1152).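 Further: E. coli MC1000 strain DRC41 lacking acrAB efflux pump and sulA.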 To be noted: E. coli DRC41 (acrAB sulA), higher = more signal, called active from +8 up or from −8 down.
A short description of assay [2]: small-molecule binders of probe aLefty1, primary screen, biochemical, small-molecule microarray, 635/667 nm fluorescence (AID 1153).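 Further: score merges spot fluorescence with signal-to-noise ratio from the scanned slide images.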 To be noted: higher = more signal.
A short description of assay [3]: PSAC antagonists in infected red cells, primary screen, cell-based, P. falciparum Indochina, OD700, 1 h (AID 1154). Conditions: P. falciparum Indochina infected RBC osmotic lysis, higher = more signal, called active from +8 up or from −8 down.
A short description of assay [4]: PSAC antagonists in infected red cells, primary screen, cell-based, P. falciparum Indochina, OD700, 2 h (AID 1155).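 Further: lysis reports solute entry through the parasite surface anion channel PSAC; channel blockers reduce lysis of infected cells.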 Conditions: P. falciparum Indochina infected erythrocytes, osmotic lysis OD700; higher = more signal, called active from +8 up or from −8 down.
Assay [5] can be described thus: osmotic lysis modulators in infected erythrocytes, primary screen, PSAC antagonist project, cell-based, P. falciparum Indochina, OD700, 3 h (AID 1156). To be noted: higher = more signal, called active from +8 up or from −8 down.
The nature of assay [6]: PSAC antagonists in infected red cells, primary screen, cell-based, P. falciparum Indochina, OD700, 18 h (AID 1157). Conditions: P. falciparum Indochina infected erythrocytes, osmotic lysis OD700, 18 h; higher = more signal, called active from +8 up or from −8 down.
A short description of assay [7]: modulators of S6 phosphorylation in cells, primary screen, cell-based, A549, cytoblot, luminescence, serum-stimulated (AID 1158).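 Further: serum-stimulated A549 lung adenocarcinoma cells; signal is phosphorylated S6 detected by cytoblot immunostaining with HRP secondary.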 Conditions: A549 phospho-S6 cytoblot, 5 h, higher = more signal.
Assay [8] addresses NADPH oxidase 2 (Homo sapiens) (UniProt P04839). Description: NOX2-dependent H2O2 signal modulators, primary screen, NOX inhibitor project, cell-based, HEK293-NOX2, PMA-stimulated, Amplex Red fluorescence (AID 1159). Further: test concentration not given here. To be noted: 45 min, higher = more signal, called active from +8 up or from −8 down.
The target in assay [9] is NADPH oxidase 4 (Homo sapiens) (UniProt Q9NPH5). Description: NOX4-dependent H2O2 signal modulators, primary screen, NOX inhibitor project, cell-based, HEK293-NOX4, tetracycline-induced, Amplex Red fluorescence (AID 1160). Conditions: 45 min, higher = more signal, called active from +8 up or from −8 down.
In assay [10] the target is NADPH oxidase 5 (Homo sapiens) (UniProt Q96PH1). In words: NOX5-dependent H2O2 signal modulators, primary screen, NOX inhibitor project, cell-based, HEK293-NOX5, Amplex Red fluorescence (AID 1161). Conditions: HEK293-NOX5, ionomycin, 45 min, higher = more signal.
Chain of NADPH oxidase 5 (Homo sapiens) (Q96PH1 whole entry, looked up): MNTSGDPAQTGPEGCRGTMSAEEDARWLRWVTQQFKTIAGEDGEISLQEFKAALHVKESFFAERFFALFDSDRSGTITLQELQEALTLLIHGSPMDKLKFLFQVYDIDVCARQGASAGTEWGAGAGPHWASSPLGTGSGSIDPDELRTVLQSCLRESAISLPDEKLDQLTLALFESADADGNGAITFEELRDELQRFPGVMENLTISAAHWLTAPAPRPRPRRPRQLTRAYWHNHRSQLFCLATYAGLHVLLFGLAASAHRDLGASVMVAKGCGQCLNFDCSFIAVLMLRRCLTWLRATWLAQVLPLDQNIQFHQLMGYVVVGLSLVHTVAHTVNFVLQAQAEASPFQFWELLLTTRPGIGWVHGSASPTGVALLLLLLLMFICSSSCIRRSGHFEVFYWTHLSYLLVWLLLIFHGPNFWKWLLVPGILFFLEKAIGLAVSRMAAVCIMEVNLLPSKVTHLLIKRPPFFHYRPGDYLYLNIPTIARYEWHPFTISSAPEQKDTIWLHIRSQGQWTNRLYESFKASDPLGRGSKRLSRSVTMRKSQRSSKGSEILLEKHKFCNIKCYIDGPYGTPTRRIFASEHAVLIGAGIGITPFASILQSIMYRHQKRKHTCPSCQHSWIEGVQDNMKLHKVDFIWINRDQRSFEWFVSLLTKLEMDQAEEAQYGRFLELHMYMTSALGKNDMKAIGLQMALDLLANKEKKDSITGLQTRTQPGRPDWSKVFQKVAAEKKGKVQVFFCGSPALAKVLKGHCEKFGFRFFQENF

Chain of NADPH oxidase 2 (Homo sapiens) (P04839 whole entry, looked up): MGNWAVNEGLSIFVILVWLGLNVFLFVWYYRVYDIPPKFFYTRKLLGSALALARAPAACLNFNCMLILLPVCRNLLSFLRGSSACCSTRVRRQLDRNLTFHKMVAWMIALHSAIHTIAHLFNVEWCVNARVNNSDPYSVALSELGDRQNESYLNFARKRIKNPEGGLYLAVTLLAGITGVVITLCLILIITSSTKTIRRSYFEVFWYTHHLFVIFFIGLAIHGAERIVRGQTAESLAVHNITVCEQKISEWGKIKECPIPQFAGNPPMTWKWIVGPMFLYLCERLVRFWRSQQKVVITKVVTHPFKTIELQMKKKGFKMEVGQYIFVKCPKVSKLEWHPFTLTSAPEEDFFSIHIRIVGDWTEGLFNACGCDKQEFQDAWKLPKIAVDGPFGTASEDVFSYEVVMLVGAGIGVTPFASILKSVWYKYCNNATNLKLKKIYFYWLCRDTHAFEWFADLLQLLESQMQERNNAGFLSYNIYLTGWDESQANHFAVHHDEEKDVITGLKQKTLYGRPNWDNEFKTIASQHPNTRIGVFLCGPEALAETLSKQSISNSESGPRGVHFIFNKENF
Chain of NADPH oxidase 4 (Homo sapiens) (Q9NPH5 whole entry, looked up): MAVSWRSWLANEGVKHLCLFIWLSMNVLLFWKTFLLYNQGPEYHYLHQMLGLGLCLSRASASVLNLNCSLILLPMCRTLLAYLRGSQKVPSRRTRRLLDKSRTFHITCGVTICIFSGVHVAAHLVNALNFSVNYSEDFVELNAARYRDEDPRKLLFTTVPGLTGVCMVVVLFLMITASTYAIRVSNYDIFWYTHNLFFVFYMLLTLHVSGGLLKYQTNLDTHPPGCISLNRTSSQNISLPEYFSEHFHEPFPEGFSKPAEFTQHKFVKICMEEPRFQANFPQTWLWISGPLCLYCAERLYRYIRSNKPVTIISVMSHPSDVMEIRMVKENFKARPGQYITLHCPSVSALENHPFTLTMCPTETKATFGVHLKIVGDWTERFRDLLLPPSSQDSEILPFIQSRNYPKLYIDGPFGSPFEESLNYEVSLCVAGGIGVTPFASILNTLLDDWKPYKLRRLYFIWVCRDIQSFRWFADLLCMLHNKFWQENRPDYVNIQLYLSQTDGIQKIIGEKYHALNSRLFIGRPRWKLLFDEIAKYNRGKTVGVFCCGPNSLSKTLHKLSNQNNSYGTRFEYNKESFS

On to `COc1ccc(-c2ccc3c(n2)CCCN3CC(O)CN2CCCc3nc(-c4ccc(Br)cc4)ccc32)cc1` (stereo not given), for which the z-score is -0.018 (inactive) and 0.615 (inactive) in assay [1]; 5.79 (inactive) and 1.91 (inactive) in assay [3]; 1.07 (inactive) and 0.581 (inactive) in [4]; 0.387 (inactive) and 0.0102 (inactive) in assay [5]; 0.322 (inactive) and 0.32 (inactive) in assay [6]; -0.506 and -0.456 in [7]. In addition, the z-score in [8] is 0.181 (inactive) and 2.63 (inactive); in assay [9], 0.169 (inactive) and 0.657 (inactive); in assay [10], -2.32 and -0.243. For the same compound, the composite z-score in assay [2] was 0.684 and 0.209.
As to `C=CCN(Cc1ccccc1)C(=O)C1N(C(C)(C)CO)C(=O)C2C(C(=O)O)C3C=CC21O3` (stereo not given), the z-score in assay [1] was -0.511 (inactive) and 1.45 (inactive); in assay [3] it was 0.0247 (inactive) and -0.244 (inactive); in assay [4], 0.0843 (inactive) and -0.355 (inactive); in assay [5], -1.15 (inactive) and -0.742 (inactive); in [6], -0.255 (inactive) and -0.354 (inactive); in assay [7], 0.0613 and -0.122. In addition, the z-score is 0.515 (inactive) and 0.043 (inactive) in assay [8]; 0.0722 (inactive) and 0.185 (inactive) in [9]; 0.793 and -0.0303 in assay [10]. Besides, the composite z-score in assay [2] is -0.144 and -0.779.
Regarding `CC(C)N1CC=CC23O[C@@H]4C=CCCOC(=O)C4[C@H]2C(=O)N(C(C)CO)[C@@H]3C1=O` (stereo not given in full), the z-score was 2.39 (inactive) and 2.01 (inactive) in [1]; 0.339 (inactive) and 1.47 (inactive) in assay [3]; -0.917 (inactive) and -0.564 (inactive) in assay [4]; -0.0544 (inactive) and 0.331 (inactive) in assay [5]; -1.54 (inactive) and -0.97 (inactive) in assay [6]; 0.22 and -0.109 in assay [7]. In addition, the z-score in assay [8] was 1.94 (inactive) and 1.59 (inactive); in assay [9] it was 0.808 (inactive) and 0.594 (inactive); in assay [10], 2.17 and 1.76. Moreover, the composite z-score in [2] was 0.0004 and -0.147.
Turning to `COC(=O)[C@@]1(Cc2ccc(F)cc2)[C@H]2c3cc(C(=O)N4CCCC4)n(Cc4c(CO)[nH]cc(C)c4=O)c3C[C@H]2CN1C(=O)c1ccccc1`, the z-score is -1.7 (inactive) and -1.76 (inactive) in [1]; 1.02 (inactive) and 1.15 (inactive) in assay [3]; 0.148 (inactive) and 0.543 (inactive) in [4]; 0.63 (inactive) and 0.306 (inactive) in assay [5]; 0.398 (inactive) and 0.57 (inactive) in assay [6]; -0.52 and -0.213 in [7]. The z-score in assay [8] is 0.636 (inactive) and 0.617 (inactive); in assay [9], -1.58 (inactive) and -0.346 (inactive); in assay [10], -2.05 and -0.222. Further, the composite z-score in [2] was 1.63 and 0.0811.
In the case of `C=CCN(C(=O)C1N(CCOCCO)C(=O)C2C(C(=O)O)C3C=CC21O3)C(C)(C)C` (stereo not given), the z-score in [1] is -0.265 (inactive) and -0.45 (inactive); in assay [3], 0.901 (inactive) and -0.5 (inactive); in assay [4], 0.264 (inactive) and 0.438 (inactive); in assay [5], -0.944 (inactive) and -0.84 (inactive); in [6], -0.305 (inactive) and -0.108 (inactive); in [7], 0.0267 and 0.353. For the same compound, the z-score in assay [8] is 0.388 (inactive) and 0.883 (inactive); in [9], 0.292 (inactive) and -0.3 (inactive); in assay [10], 1.19 and -0.295. Also, the composite z-score in assay [2] was -0.161 and -0.695.
Take `C=CCN(CCCCC)C(=O)C(c1cccs1)N(C(=O)/C=C\C(=O)O)c1ccc(CCO)cc1` (stereo not given): the z-score in assay [1] is 0.539 (inactive) and 0.137 (inactive); in [3], 0.0722 (inactive) and -0.629 (inactive); in assay [4], 0.181 (inactive) and -0.255 (inactive); in [5], -0.533 (inactive) and -0.741 (inactive); in [6], 0.0113 (inactive) and 0.0094 (inactive); in [7], 0.0901 and -0.111. The z-score in assay [8] was 0.259 (inactive) and -0.0131 (inactive); in assay [9], -0.6 (inactive) and -0.665 (inactive); in assay [10], 0.614 and 0.19. Further, in assay [2], the composite z-score is -0.147 and -0.15.
With `O=C1C[C@]2(c3ccc([N+](=O)[O-])cc3)C(=O)N(Cc3ccccc3)c3cc(CO)ccc3[C@H]2N1C1CCCCC1`, the z-score in assay [1] is 0.128 (inactive) and 0.873 (inactive); in assay [3] it was 0.164 (inactive) and 11.5 (active); in [4], -0.198 (inactive) and 1.01 (inactive); in [5], -0.57 (inactive) and 4.35 (inactive); in [6], -0.434 (inactive) and -0.166 (inactive); in [7], 0.483 and 2.97. Also, the z-score in assay [8] is 0.139 (inactive) and 1.55 (inactive); in assay [9] it was 0.644 (inactive) and -1.56 (inactive); in [10] it was -0.416 and -0.385. Besides, the composite z-score in assay [2] is -0.221 and -0.0626.
For the compound `CC(C)CCN1CCc2nc(-c3ccccc3)c3c(c2C1)CO[C@@H](C)C3`, the z-score in [1] was 0.842 (inactive); in assay [3] it was 0.253 (inactive); in assay [4], 0.145 (inactive); in [5] it was -0.895 (inactive); in assay [6] it was 0.0992 (inactive); in assay [7], -0.768. The results for the z-score in assay [8], in [9] and in [10] were 1.12 (inactive), 0.461 (inactive) and 0.427, respectively. In addition, the composite z-score in assay [2] was 0.173.
